Laboratory results: PubChem BioAssay (NCI)
This is part of a sample that, as a whole, favours compounds with a hit. Of some 83,000 tested, about 20% had one in any assay.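 Negative percent growth values reflect cell death: -40 means 40% of the cells present at the start died, and -100 means all died.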 Unmarked numbers belong to inactive results. Active and inactive are the calls of the source. Rule for the calls: active = growth percent below 10; inactive = the rest.

These molecules were tested on SK-OV-3 ovarian (assay: NCI-60 one-dose screen, 48 h (100 = growth as untreated, 0 = no growth, -100 = all killed)). Conditions: 10 µM unless noted.

| SMILES | growth |
| --- | --- |
| Cc1cc(C)n(CC(=O)Nc2ccc(-c3nc4ccccc4s3)cc2)n1 | 114% |
| CNS(=O)(=O)Nc1nccc(Cc2c(C)c3ccc(Oc4ncccn4)cc3oc2=O)c1F | 53.3% |
| C[C@@H](Oc1cc(-n2cnc3ccc(CN4CCN(C)CC4)cc32)sc1C(N)=O)c1ccccc1C(F)(F)F | -2.74% (active) |
| COc1ccc(Cl)c(Nc2nc3ccccc3nc2NS(=O)(=O)c2cccc(NC(=O)C(C)(C)N)c2)c1 | 4.52% (active) |
| COc1ccc(-c2ccc3c(N4CCOC[C@@H]4C)nc(N4CCOC[C@@H]4C)nc3n2)cc1CO | -33.7% (active) |
| O=C(Nc1cccc(Cl)c1)Nc1ncc(CCNc2ncnc3ccsc23)s1 | 47.5% |
| C#Cc1cccc(Nc2ncnc3cc(OCCOC)c(OCCOC)cc23)c1 | -21.9% (active) |
| O=C(Nc1ccc(Nc2ncnc3sc4c(c23)CCOC4)cc1)Nc1ccc(Cl)c(C(F)(F)F)c1 | 95.3% |
| CCCCN1C(=O)c2cccc3c(-c4ccc5c(c4)ncn5C4CCCCC4)ccc(c23)C1=O | 92.3% |
| COc1cc(Nc2c(C#N)cnc3cc(OCCCN4CCN(C)CC4)c(OC)cc23)c(Cl)cc1Cl | 44.3% |
| COc1ncc(-c2ccc3nccc(-c4ccnnc4)c3c2)cc1NS(=O)(=O)c1ccc(F)cc1F | -52.1% (active) |
| C/C(=C(/c1ccc(Cl)cc1)c1ccc(OCCN2CCCC2)cc1)c1ccccc1 | 121% |
| COc1cc(OC)c(/C=C/S(=O)(=O)Cc2ccc(OC)c(NCC(=O)O)c2)c(OC)c1 | 15.8% |
| Nc1ncnc2c1ccn2-c1cccc(NC(=O)c2ccc(N3CCOCC3)c(C(F)(F)F)c2)c1 | 77.3% |
| C/C=C/C=N/NC(=S)Nc1ccccc1 | 94.2% |
| C=CC(=O)Nc1cc(Nc2nccc(-c3cn(C)c4ccccc34)n2)c(OC)cc1N(C)CCN(C)C | 15.4% |
| C[C@@H](NC(=O)c1ncnc(N)c1Cl)c1ncc(C(=O)Nc2cc(C(F)(F)F)c(Cl)cn2)s1 | 93.6% |
| COc1cc2c(Oc3ccc4[nH]c(C)cc4c3F)ncnc2cc1OCCCN1CCCC1 | 82.1% |

| SMILES | growth |
| --- | --- |
| NC[C@@](O)(c1ccc(Cl)cc1)c1ccc(-c2cn[nH]c2)cc1 | 20% |
| Cc1cc(O)cc(-c2c(-c3ccnc(-c4cccnc4)c3)cnn2C)c1 | 69.3% |
| CS(=O)(=O)N1CCN(Cc2cc3nc(-c4cccc5[nH]ncc45)nc(N4CCOCC4)c3s2)CC1 | -18.4% (active) |
| CN[C@@H]1C[C@H]2O[C@@](C)([C@@H]1OC)n1c3ccccc3c3c4c(c5c6ccccc6n2c5c31)C(=O)N[C@H]4O | -68.5% (active) |
| O=c1[nH]ccc2c(S(=O)(=O)N3CCCNCC3)cccc12 | -0.289% (active) |
| CCN(CCCOc1ccc2c(Nc3cc(CC(=O)Nc4cccc(F)c4)[nH]n3)ncnc2c1)CCOP(=O)(O)O | 77.1% |
| Cn1cc(-c2cnn3c(N)c(Br)c([C@@H]4CCCNC4)nc23)cn1 | 38.1% |
| C[C@@H](Nc1cc(F)cc(F)c1)c1cc(C(=O)N(C)C)cc2c(=O)cc(N3CCOCC3)oc12 | 3.43% (active) |
| COc1ccc2c(CCCc3ccc(Cl)cc3Cl)c3[n+](cc2c1OC)CCc1cc2c(cc1-3)OCO2 | -8.36% (active) |
| Cn1c(=O)c(F)c(Nc2ccc(I)cc2F)c2c(=O)n(C[C@@H](O)CO)cnc21 | 44.8% |
| CC(C)(C)c1cnc(CSc2cnc(NC(=O)C3CCNCC3)s2)o1 | 6.31% (active) |
| NC1(C(=O)N[C@@H](CCO)c2ccc(Cl)cc2)CCN(c2ncnc3[nH]ccc23)CC1 | -6.71% (active) |
| COC(=O)c1ccc2c(C(=Nc3ccc(N(C)C(=O)CN4CCN(C)CC4)cc3)c3ccccc3)c(O)[nH]c2c1 | 53.2% |
| CS(=O)(=O)CCNCc1ccc(-c2ccc3ncnc(Nc4ccc(OCc5cccc(F)c5)c(Cl)c4)c3c2)o1 | -6.37% (active) |
| C1=C\COCc2cc(ccc2OCCN2CCCC2)Nc2nccc(n2)-c2cccc(c2)COC/1 | -27.6% (active) |
| O=C(Nc1cn[nH]c1-c1nc2ccc(CN3CCOCC3)cc2[nH]1)NC1CC1 | -5.97% (active) |
| Cc1cc2c(-c3nc4ccccn4c3N)c(O)c(O)cc2c(O)c1-c1c(C)cc2c(-c3nc4ccccn4c3N)c(O)c(O)cc2c1O | -10.4% (active) |
